# Active and inactive are the calls of the source.
# Columns and labels:
# [1] = binders of probe aFSTL3 on microarray, primary screen, stem cell growth factor project, biochemical, small-molecule microarray, fluorescence 635/667 (AID 1064); details: higher = more signal;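 also: measures binding of the biotinylated anti-FSTL3 antibody to printed compounds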
# [2] = binders from COS7 lysate, DM2A8 probe, primary screen, torsin A project, cell lysate, small-molecule microarray, fluorescence 635/667 (AID 1065); details: higher = more signal, COS7 lysate expressing mutant human TOR1A
# [3] = binders of probe aFGF2 on microarray, primary screen, stem cell growth factor project, biochemical, small-molecule microarray, fluorescence 635/667 (AID 1067); details: higher = more signal;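 also: measures binding of biotinylated aFGF2 protein to printed compounds on slides; z-score merges feature fluorescence and signal-to-noise across triplicate slides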
# [4] = binders of probe aFGF10 on microarray, primary screen, stem cell growth factor project, biochemical, small-molecule microarray, fluorescence 635/667 (AID 1071); details: higher = more signal;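 also: score merges 667 nm spot intensity and signal to noise from triplicate slides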
# [5] = biological target: Neurogenic locus notch homolog protein 2 (Homo sapiens) (UniProt Q04721); assay: Notch2 binders on small-molecule microarrays, primary screen, biochemical, small-molecule microarray, 635 nm fluorescence, stem cell growth factors (AID 1073); details: Notch2 binding, higher = more signal
# [6] = biological target: Pro-neuregulin-1, membrane-bound isoform (Homo sapiens) (UniProt Q02297); assay: NRG1 binders on small-molecule microarrays, primary screen, psychiatric disease protein project, biochemical, small-molecule microarray, fluorescence 635/667 (AID 1075); details: NRG1 binding, 635 nm fluorescence, higher = more signal;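 also: score combines 667 nm spot fluorescence with signal to noise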
# [7] = system: Neuregulin-1 EGF-like domain; assay: binders of neuregulin-1 EGF-like domain, primary screen, biochemical, small-molecule microarray, 635 nm fluorescence (AID 1081); details: small-molecule microarray binding, higher = more signal;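 also: binding of the protein to compounds printed on small-molecule microarray slides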
# [8] = FRG1 promoter luciferase signal modulators, primary screen, FRG1 inhibition for FSHD, cell-based, C2C12 myotubes, firefly/Renilla luciferase, luminescence (AID 1084); details: higher = more signal, called active from +8 up or from −8 down
# [9] = binders of probe aFST on microarray, primary screen, stem cell growth factor project, biochemical, small-molecule microarray, fluorescence 635/667 (AID 1086); details: higher = more signal;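 also: score merges 667 nm fluorescence with signal-to-noise of each printed compound spot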
# [10] = binders of probe aHhip on microarray, primary screen, stem cell growth factor project, biochemical, small-molecule microarray, fluorescence 635/667 (AID 1087); details: higher = more signal;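 also: score merges spot fluorescence at 667nm with spot signal to noise ratio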
# [11] = system: PRMT1 (protein arginine N-methyltransferase 1); assay: PRMT1 binders on small-molecule microarrays, primary screen, biochemical, small-molecule microarray, 635 nm fluorescence (AID 1088); details: small-molecule microarray binding, higher = more signal;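 also: binding of Prmt1 protein to compounds spotted on small-molecule microarray slides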
# [12] = yeast growth modulation, basal conditions, primary screen, YJM789 clinical isolate, OD600, 24 h (AID 1089);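 also: growth of clinical yeast isolate S. cerevisiae YJM 789 seeded 1000 cells per well; test concentration not given here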; details: S. cerevisiae YJM789 growth, higher = more signal, called active from +8 up or from −8 down
# [13] = fission yeast growth modulation, primary screen, strain 972, OD600, 24 h, no modulator (AID 1090);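 also: basal condition with compound alone and no growth modifier present; test concentration not given here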; details: S. pombe 972 growth, higher = more signal, called active from +8 up or from −8 down
# [14] = S. cerevisiae growth modulation with rapamycin, primary screen, strain BY4716, OD600, 96 h (AID 1091); details: higher = more signal, called active from +8 up or from −8 down; also: test concentration not given here
# [15] = biological target: Torsin-1A-interacting protein 2 (Homo sapiens) (UniProt Q8NFQ8); assay: LULL1 binders on small-molecule microarray, primary screen, cell lysate, human LULL1 lysate, 635/667 nm fluorescence (AID 1092); details: hLULL1 lysate binding, 635 nm fluorescence, higher = more signal;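 also: probe is lysate of COS7 cells overexpressing human LULL1; score merges per-feature 667 nm fluorescence with signal-to-noise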
# [16] = E. coli growth modulation, two-sided OD650, primary screen, E. coli filamentation project, strain DRC41, 24 h (AID 1093); details: OD650, 24 h, higher = more signal, called active from +8 up or from −8 down;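 also: MC1000 strain lacking acrAB efflux and sulA so SOS filamentation is blocked; test concentration not given here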
# [17] = small-molecule microarray binders of probe aLefty2, primary screen, biochemical, biotinylated probe, 635/667 nm fluorescence (AID 1094); details: higher = more signal;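 also: score merges spot fluorescence near 667 nm with spot signal-to-noise ratio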
# [18] = system: Noggin (protein binding on small-molecule microarray); assay: Noggin binders on small-molecule microarray, primary screen, biochemical, 635/667 nm fluorescence (AID 1095); details: 635 nm fluorescence, higher = more signal;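 also: score merges 667 nm feature fluorescence with signal to noise over triplicate slides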
# [19] = biological target: Neurogenic locus notch homolog protein 3 (Homo sapiens) (UniProt Q9UM47); assay: NOTCH3 binders on small-molecule microarray, primary screen, biochemical, 635/667 nm fluorescence (AID 1096); details: NOTCH3 binding, 635 nm fluorescence, higher = more signal
# [20] = small-molecule microarray binders of probe aEGFR, primary screen, biochemical, biotinylated probe, 635/667 nm fluorescence (AID 1097); details: higher = more signal;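 also: probe is a biotinylated anti-EGFR antibody binding compounds printed on slides; score combines fluorescence near 667 nm and signal to noise of each spot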
# Sequence of Neurogenic locus notch homolog protein 2 (Homo sapiens) (Q04721 whole entry, looked up, canonical isoform): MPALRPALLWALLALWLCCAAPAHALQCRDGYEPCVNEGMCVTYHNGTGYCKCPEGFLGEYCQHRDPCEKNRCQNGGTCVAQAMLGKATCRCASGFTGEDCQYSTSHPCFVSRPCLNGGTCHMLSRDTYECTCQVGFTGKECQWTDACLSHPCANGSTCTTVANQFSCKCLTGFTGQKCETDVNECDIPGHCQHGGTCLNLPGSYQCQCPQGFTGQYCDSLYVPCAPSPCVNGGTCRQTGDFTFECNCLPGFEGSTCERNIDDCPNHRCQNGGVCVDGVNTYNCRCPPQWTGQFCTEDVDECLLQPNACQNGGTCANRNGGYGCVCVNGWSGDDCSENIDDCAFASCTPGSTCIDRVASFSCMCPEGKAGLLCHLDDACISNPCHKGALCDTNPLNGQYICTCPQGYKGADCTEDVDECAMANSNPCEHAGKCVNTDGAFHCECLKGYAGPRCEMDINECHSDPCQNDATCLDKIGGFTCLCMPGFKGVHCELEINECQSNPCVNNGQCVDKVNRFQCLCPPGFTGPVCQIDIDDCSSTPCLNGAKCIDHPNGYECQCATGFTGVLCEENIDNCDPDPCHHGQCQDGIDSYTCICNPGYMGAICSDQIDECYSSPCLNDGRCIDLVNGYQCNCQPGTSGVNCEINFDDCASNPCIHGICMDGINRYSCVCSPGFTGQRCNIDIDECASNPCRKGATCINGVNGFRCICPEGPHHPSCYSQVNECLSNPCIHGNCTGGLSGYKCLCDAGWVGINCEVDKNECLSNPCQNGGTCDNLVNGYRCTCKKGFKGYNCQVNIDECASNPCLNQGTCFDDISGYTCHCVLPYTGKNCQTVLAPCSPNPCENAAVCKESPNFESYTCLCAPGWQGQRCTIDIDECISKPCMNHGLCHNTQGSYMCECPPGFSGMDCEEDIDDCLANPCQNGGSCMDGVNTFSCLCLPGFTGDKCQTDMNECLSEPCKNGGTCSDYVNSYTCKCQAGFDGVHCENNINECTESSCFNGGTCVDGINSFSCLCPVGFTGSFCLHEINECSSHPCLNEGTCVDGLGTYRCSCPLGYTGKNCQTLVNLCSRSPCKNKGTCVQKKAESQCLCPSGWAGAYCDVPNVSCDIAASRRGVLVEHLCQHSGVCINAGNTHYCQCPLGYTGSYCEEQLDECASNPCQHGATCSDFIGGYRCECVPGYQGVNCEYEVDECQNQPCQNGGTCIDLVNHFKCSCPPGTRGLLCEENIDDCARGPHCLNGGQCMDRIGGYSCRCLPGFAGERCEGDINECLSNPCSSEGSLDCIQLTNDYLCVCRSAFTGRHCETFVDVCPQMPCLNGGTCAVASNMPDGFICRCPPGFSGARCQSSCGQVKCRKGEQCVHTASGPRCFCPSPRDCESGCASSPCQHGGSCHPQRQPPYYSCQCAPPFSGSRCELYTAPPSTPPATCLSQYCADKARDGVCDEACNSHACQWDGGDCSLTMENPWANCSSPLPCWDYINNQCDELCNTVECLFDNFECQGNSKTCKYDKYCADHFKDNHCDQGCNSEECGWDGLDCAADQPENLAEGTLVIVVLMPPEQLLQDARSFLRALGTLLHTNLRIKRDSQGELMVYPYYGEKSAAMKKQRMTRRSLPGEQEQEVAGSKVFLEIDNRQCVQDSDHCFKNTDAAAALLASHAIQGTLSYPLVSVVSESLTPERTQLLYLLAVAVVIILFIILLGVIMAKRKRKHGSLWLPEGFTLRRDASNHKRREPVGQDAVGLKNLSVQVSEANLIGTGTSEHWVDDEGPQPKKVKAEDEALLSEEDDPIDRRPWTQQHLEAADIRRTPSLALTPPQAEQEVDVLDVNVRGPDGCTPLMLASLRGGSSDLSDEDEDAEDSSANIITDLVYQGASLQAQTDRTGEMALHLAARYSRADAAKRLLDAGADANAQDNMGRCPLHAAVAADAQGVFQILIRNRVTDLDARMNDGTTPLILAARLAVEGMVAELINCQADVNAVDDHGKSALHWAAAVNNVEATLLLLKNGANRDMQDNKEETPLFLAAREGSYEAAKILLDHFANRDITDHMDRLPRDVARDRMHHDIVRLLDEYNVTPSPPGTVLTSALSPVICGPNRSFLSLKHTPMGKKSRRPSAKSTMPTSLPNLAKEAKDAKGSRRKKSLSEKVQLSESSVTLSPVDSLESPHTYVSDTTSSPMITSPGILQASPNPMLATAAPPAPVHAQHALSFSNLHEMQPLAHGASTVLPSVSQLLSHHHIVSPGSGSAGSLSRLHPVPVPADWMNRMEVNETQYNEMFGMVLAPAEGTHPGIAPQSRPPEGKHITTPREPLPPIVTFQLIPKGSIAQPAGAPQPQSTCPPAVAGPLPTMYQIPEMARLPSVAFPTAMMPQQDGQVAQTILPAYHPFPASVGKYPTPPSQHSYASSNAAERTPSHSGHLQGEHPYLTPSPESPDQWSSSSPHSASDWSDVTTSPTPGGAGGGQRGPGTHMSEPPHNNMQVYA
# Sequence of Torsin-1A-interacting protein 2 (Homo sapiens) (Q8NFQ8 whole entry, looked up): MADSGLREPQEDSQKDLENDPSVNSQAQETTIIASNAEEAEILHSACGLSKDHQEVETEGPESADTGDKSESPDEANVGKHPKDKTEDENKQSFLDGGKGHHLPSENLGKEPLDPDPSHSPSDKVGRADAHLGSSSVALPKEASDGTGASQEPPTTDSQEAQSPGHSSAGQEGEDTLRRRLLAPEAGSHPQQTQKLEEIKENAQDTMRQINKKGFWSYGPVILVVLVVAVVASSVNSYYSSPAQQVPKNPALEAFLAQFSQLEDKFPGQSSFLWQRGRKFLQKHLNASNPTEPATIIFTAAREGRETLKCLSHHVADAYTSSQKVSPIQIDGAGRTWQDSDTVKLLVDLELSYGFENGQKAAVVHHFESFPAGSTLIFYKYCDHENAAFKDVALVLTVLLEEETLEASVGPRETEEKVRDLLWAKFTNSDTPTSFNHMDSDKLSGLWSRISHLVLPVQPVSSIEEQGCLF
# Sequence of Pro-neuregulin-1, membrane-bound isoform (Homo sapiens) (Q02297 whole entry, looked up, the tested form may be a part, canonical isoform): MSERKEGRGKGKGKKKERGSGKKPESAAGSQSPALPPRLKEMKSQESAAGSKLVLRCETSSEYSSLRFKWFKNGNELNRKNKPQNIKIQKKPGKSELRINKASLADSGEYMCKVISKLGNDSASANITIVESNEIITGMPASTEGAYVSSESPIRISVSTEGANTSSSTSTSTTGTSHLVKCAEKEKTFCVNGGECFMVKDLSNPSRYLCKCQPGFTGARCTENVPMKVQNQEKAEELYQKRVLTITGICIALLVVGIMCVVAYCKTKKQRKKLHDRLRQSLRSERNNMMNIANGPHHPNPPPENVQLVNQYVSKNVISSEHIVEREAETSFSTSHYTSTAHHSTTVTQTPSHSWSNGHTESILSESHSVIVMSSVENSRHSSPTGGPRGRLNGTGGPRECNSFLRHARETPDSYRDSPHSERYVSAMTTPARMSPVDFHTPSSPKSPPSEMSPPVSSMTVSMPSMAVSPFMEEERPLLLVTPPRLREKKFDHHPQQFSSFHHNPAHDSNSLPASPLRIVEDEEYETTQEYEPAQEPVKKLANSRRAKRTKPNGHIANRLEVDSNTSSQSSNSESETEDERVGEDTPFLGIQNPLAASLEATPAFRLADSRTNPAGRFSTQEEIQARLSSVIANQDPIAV
SMILES,composite z-score [1],composite z-score [2],composite z-score [3],composite z-score [4],composite z-score [5],composite z-score [6],composite z-score [7],z-score [8],composite z-score [9],composite z-score [10],composite z-score [11],z-score [12],z-score [13],z-score [14],composite z-score [15],z-score [16],composite z-score [17],composite z-score [18],composite z-score [19],composite z-score [20]
CCCCN1CC=CC23O[C@@H]4C=CCOC(=O)[C@@H]4[C@H]2C(=O)N(C(CO)C(C)C)[C@@H]3C1=O (stereo not given in full),0.0186,-0.438,-0.124,-0.275,-0.758,-0.397,-0.0125,0.353 (inactive),-0.288,-0.13,-0.453,-0.161 (inactive),-0.325 (inactive),0.752 (inactive),-1.06,-0.505 (inactive),-0.118,-0.319,-0.743,-0.217
COC(=O)c1ccc([C@H](NC(=O)c2ccccc2)[C@]2(C)C[C@H]2C2CCCCC2)cc1,0.735,-0.678,0.056,0.172,1.22,1.18,0.678,-1 (inactive),0.86,0.245,0.0232,0.696 (inactive),1.52 (inactive),-1.23 (inactive),3.03,-1.38 (inactive),0.223,-0.178,1.05,-0.116
N#Cc1ccc(C(O)C2C=CC3C(=O)N(c4ccccc4)C(=O)C3N2Nc2ccc([N+](=O)[O-])cc2)cc1 (stereo not given),0.561,0.31,0.139,0.863,1.58,1.77,1.28,0.498 (inactive),1.02,-0.175,1.51,-0.107 (inactive),0.602 (inactive),2.45 (inactive),3.13,-0.684 (inactive),0.0913,-0.463,1.09,0.0522
COC(=O)[C@@]1(Cc2ccccc2)[C@@H]2[C@@H](CC(=O)[C@H]2CC(=O)C(=O)N(C)C)CN1C(=O)c1ccccc1,0.186,-1,-0.169,0.281,1.19,1.89,1.21,1.1 (inactive),0.319,-0.0994,-0.476,1.02 (inactive),1.29 (inactive),0.633 (inactive),3.34,-0.2 (inactive),-0.0221,-0.505,-0.18,0.142
O=C1OCCC/C=C\[C@H]2OC34C=CCN(Cc5ccccc5)C(=O)[C@H]3N(CCCCCO)C(=O)[C@@H]4C12 (stereo not given in full),0.566,-0.079,-0.147,-0.0433,-1.12,1.05,0.387,2.92 (inactive),-0.693,-0.116,1.01,-1.05 (inactive),-2.16 (inactive),15.7 (active),3.13,0.549 (inactive),-0.166,-0.773,-0.0471,-0.245
COCCOC(=O)N1C(=O)[C@@]2(c3cc(C#Cc4ccc(OC)cc4)ccc31)[C@H](C(=O)N1CCCCCCC1)[C@H]1C(=O)O[C@H](c3ccccc3)[C@H](c3ccccc3)N1[C@@H]2c1ccccc1OCCO,3.15,0.486,0.685,0.265,1.13,1.29,1.12,-0.575 (inactive),3.04,2.21,1.44,1.83 (inactive),1.44 (inactive),3.98 (inactive),3.66,-0.291 (inactive),1.63,1.91,1.12,1.02
